For some of these results: Results with a measured potency or affinity are listed apart.
Legend:
Design in all cases: scale not given: direction of the effect not stated beside the values
[1] = molecular target: Protein translocase subunit SecA (Escherichia coli (strain K12)) (UniProt P10408); experiment: Assay to Identify E. coli SecA ATPase Inhibitors; format: functional; settings: 30 µM
[2] = molecular target: T1, Ubiquitin-activating enzyme e1, putative (Leishmania donovani (strain BPK282A1)) (UniProt E9BSI1); experiment: Leishmania donovani Ubiquitin Activating Enzyme (LdE1); format: functional; settings: 30 µM
T1 sequence (whole entry): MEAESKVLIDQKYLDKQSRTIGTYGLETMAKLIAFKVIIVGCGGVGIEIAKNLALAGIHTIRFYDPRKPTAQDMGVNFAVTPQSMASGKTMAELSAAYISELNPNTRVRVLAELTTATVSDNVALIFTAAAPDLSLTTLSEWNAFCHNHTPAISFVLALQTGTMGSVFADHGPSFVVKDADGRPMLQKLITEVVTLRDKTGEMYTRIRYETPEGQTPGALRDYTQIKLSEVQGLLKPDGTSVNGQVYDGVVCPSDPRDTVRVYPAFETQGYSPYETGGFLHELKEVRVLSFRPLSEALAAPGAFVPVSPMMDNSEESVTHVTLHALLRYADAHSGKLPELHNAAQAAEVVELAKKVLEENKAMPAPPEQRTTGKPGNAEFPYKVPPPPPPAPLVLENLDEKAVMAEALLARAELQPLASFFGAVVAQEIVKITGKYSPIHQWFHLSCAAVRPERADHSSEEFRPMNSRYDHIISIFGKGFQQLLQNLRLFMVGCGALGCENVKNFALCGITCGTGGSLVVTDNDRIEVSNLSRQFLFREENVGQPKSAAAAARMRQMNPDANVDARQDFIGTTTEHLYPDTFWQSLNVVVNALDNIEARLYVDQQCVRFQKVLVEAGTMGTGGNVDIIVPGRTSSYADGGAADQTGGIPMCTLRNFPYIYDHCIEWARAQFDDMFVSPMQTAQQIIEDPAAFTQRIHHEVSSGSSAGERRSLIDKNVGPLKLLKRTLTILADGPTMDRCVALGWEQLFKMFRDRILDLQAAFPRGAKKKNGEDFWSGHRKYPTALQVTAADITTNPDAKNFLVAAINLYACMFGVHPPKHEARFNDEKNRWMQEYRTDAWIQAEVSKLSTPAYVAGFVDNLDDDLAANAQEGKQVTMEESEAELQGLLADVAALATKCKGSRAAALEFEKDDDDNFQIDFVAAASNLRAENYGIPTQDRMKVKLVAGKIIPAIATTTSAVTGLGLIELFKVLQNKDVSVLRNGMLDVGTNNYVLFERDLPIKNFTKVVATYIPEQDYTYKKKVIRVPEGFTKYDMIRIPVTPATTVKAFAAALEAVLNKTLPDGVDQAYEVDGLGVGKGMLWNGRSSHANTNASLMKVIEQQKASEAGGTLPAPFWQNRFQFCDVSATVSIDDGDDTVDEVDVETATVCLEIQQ

[3] = molecular target: AMP-activated protein kinase, AMPK (Homo sapiens) (UniProt P54646+O43741+P54619+Q9UGJ0+Q9Y478+Q13131+Q9UGI9); experiment: AMP-dependent Kinase enzyme assay. An in vitro enzyme assay that detects ADP turnover that is directly proportional to AMPK activity. This uses naive AMPK that is activated during the assay with MK-8722; format: functional; settings: 30 µM
[4] = molecular target: Sialic acid-binding Ig-like lectin 9 (Homo sapiens) (UniProt Q9Y336); experiment: Hs-Siglec9 ALPHAscreen SOP 20170721; settings: 10 µM
Sialic acid-binding Ig-like lectin 9 (Homo sapiens), sequence (Q9Y336 whole entry): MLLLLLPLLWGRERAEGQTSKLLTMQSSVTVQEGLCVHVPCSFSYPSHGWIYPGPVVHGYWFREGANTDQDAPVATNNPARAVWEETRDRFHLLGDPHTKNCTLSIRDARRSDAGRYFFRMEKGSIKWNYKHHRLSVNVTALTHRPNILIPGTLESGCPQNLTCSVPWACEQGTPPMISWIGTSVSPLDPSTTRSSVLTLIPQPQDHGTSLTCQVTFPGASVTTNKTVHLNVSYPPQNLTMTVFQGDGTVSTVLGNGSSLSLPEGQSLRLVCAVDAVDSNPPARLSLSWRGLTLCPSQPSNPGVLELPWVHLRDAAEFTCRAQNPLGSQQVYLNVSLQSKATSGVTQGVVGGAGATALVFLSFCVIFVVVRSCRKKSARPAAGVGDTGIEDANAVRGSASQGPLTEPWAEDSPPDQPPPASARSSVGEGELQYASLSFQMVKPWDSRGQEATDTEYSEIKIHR

Trypanosoma cruzi = experiment: Trypanosoma cruzi phosphomannomutase and mannose-1-phosphate guanylyltransferase assay; format: functional; settings: 10 µM
[5] = molecular target: T2, Arginase-2, mitochondrial (Homo sapiens) (UniProt P78540); experiment: in vitro enzyme assay to detect the production of urea directly proportional to the activity of Arginase II; format: functional; settings: 33.3 µM; note: in the data most compounds retested in dose-response had high values
T2 sequence (whole entry): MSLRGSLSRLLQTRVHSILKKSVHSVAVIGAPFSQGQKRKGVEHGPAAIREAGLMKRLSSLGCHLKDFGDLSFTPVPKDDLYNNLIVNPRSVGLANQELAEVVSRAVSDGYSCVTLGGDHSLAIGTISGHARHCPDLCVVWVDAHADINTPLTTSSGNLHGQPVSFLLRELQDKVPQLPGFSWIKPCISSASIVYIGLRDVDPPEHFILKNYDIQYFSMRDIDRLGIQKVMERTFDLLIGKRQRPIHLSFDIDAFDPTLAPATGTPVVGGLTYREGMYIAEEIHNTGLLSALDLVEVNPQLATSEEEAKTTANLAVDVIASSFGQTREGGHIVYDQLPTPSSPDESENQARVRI

[6] = molecular target: T3, Proteasome subunit beta (Trypanosoma cruzi) (UniProt O96673); experiment: Trypanosoma cruzi proteasome chymotrypsin-like activity (TcProtChymo) assay.; note: in the data most compounds retested in dose-response had high values; format: functional; settings: 9.37 µM
T3 sequence (whole entry): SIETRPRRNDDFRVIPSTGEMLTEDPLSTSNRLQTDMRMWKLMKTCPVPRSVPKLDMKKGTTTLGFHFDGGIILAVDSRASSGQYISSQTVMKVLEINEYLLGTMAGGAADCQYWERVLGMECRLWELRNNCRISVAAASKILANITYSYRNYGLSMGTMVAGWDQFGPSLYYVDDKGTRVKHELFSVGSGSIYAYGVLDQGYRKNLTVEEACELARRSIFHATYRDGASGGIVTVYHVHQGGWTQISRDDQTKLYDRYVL

Homo sapiens = species on record: Homo sapiens; experiment: To identify inhibition of the IFN signalling (Jak-Stat) pathway via expression of an eGFP reporter gene under the control of an IFN-stimulated response element (ISRE) containing MxA promoter.; format: functional; settings: 30 µM
[7] = molecular target: T4, Tyrosyl-tRNA synthetase, putative (Trypanosoma cruzi (strain CL Brener)) (UniProt Q4DSP6); experiment: Trypanosoma cruzi tyrosyl tRNA synthetase (TcYRS) _High Tyrosine SOP; format: functional; settings: 30 µM; note: in the data most compounds retested in dose-response had high values
T4 sequence (whole entry): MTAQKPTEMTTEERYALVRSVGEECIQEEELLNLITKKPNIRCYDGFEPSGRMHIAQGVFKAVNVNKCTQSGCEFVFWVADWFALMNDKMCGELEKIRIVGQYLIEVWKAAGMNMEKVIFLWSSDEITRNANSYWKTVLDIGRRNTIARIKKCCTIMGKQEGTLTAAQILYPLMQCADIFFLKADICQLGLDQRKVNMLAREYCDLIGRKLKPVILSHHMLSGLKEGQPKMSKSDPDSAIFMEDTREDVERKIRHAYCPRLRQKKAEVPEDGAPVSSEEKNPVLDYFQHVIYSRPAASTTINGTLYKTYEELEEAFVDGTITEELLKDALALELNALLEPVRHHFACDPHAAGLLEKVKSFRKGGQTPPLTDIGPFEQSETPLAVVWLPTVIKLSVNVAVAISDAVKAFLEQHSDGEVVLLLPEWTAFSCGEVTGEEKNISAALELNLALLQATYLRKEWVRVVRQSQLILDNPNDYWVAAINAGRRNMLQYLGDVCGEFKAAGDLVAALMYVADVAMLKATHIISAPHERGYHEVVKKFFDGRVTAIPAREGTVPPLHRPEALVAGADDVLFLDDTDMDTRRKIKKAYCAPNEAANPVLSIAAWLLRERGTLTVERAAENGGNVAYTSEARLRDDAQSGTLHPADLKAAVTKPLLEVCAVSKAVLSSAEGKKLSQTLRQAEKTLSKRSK

[8] = molecular target: T4, Tyrosyl-tRNA synthetase, putative (Trypanosoma cruzi (strain CL Brener)); experiment: Trypanosoma cruzi tyrosyl tRNA synthetase (TcYRS) SOP; format: functional; settings: 30 µM
[9] = molecular target: Chromo domain-containing protein 1 (Saccharomyces cerevisiae (strain ATCC 204508 / S288c) (Baker's yeast)) (UniProt P32657); experiment: ScCHD-1 Enzyme Inhibition Assay; format: functional; settings: 30 µM; note: in the data most compounds retested in dose-response had high values
Chromo domain-containing protein 1 (Saccharomyces cerevisiae (strain ATCC 204508 / S288c) (Baker's yeast)), sequence (P32657 whole entry, the tested form may be a part): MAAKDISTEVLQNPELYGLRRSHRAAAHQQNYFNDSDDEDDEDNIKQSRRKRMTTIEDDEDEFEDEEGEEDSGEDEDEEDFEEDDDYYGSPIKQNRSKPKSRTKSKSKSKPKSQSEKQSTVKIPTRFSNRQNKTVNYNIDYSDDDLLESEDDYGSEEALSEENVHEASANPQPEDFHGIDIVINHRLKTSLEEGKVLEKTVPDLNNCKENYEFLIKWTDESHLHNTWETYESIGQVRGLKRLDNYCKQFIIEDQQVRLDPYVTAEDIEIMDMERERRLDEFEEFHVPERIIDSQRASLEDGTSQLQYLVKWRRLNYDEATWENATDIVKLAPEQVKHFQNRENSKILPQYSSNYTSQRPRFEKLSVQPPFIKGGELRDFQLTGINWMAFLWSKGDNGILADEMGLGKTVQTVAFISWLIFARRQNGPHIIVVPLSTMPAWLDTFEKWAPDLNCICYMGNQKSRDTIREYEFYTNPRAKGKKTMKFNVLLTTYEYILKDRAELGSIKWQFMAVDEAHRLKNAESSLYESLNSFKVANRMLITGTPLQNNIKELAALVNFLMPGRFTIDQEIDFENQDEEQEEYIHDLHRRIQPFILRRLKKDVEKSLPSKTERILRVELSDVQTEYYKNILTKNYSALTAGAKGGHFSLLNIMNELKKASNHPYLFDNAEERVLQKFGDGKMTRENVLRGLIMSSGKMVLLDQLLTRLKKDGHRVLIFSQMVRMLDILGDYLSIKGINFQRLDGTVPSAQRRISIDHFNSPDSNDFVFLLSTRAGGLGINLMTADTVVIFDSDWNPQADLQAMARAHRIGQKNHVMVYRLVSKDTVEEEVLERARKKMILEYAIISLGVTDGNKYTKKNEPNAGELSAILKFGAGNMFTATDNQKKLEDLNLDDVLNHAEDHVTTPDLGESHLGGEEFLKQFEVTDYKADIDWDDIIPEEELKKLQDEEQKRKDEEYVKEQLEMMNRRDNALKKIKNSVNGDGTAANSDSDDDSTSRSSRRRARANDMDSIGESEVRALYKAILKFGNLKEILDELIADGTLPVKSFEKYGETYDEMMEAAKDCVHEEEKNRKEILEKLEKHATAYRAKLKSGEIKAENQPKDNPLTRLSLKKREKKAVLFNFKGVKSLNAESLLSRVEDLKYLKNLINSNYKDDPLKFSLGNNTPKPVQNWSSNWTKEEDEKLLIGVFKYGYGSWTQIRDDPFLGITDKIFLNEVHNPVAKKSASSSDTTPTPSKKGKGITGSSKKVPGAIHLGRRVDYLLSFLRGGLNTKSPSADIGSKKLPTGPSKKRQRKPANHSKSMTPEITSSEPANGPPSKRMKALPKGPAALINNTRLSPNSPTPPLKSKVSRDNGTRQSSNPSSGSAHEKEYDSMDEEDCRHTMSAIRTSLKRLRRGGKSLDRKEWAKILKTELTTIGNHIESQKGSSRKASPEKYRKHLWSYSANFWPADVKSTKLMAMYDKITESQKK

Protein translocase subunit SecA (Escherichia coli (strain K12)), sequence (P10408 whole entry): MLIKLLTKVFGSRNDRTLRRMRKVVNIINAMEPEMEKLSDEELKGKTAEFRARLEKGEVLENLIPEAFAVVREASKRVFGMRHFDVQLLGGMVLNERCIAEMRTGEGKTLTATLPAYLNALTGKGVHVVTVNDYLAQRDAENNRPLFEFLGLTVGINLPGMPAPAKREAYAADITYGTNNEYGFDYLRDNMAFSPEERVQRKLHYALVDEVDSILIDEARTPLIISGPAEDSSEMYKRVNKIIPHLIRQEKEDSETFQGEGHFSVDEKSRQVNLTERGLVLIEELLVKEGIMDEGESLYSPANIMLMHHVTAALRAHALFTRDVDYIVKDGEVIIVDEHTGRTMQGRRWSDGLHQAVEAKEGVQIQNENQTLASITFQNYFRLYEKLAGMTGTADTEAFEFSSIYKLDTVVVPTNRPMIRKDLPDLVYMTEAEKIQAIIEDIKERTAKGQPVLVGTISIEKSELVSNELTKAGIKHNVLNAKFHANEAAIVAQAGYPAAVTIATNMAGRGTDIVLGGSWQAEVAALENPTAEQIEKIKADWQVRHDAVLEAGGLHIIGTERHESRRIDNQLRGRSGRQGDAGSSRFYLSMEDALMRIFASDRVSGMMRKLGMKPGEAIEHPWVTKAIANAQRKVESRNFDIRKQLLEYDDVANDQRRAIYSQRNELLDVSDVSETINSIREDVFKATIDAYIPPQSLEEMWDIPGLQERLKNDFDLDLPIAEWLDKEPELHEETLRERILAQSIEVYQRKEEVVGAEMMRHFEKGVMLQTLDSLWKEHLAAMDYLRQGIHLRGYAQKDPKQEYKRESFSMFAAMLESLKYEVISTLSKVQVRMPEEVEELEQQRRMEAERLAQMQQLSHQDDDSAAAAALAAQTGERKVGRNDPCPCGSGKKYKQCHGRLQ

Compound | Percent Effect [1] [%] | Percent Effect [2] [%] | Percent Effect [3] [%] | Percent Effect [4] [%] | Percent Effect (Trypanosoma cruzi) [%] | Percent Effect [5] [%] | Percent Effect [6] [%] | Percent Effect (Homo sapiens) [%] | Percent Effect [7] [%] | Percent Effect [8] [%] | Percent Effect [9] [%]
Cn1nc(CNC(=O)c2nc3ccccc3s2)c2c1CCOC2 | -1.59 | 0 | 8.14 | 0.56 | 5.03 | -0.645 | 4.18 | 24.8 | 1.06 | 6.41 | -5.4
CC(C)SCC(=O)N1CCc2c(nc(N(C)C)nc2N(C)C)C1 | -5.05 | 13.3 | -4.26 | 19.7 | 6.52 | 5.73 | 13.8 | 10.8 | 2.73 | 8.64 | -8.15
CCC(=O)N1CCN(C(=O)CCn2cccn2)CC1 | -1.61 | 24.3 | -7.17 | 0.998 | 6.96 | 0.554 | 8.62 | 5.89 | 6.93 | 25.6 | -6.76
CN1CCCC1CNC(=O)CCCOCc1ccccc1 (stereo unspecified) | -4.32 | 2.63 | 1.84 | 9.93 | 2.44 | 2.3 | -4.01 | -1.82 | 5.39 | 7.32 | 6
Cc1ccc(CN2CCCC3(CCN(S(=O)(=O)N(C)C)C3)C2)o1 (stereo unspecified) | -4.24 | 10.7 | 11.3 | 7.3 | -2.17 | 3.03 | 13.7 | 9.85 | 7.45 | 19.2 | -3.25
Cn1cnnc1CNC(=O)Nc1cc(C(F)(F)F)c[nH]c1=O | -4.28 | 7.89 | -0.726 | 8.28 | 1.5 | -0.383 | 3.84 | 2.52 | 2.45 | 7.32 | -7.82
Nc1nccc(N2CCC(Cc3ccccc3Cl)(C(=O)O)CC2)n1 | -1.91 | 16.2 | -3.46 | 22.5 | 6.56 | 9.52 | 18.1 | -0.891 | 5.82 | 21.9 | -7.9
O=C(c1cccn1Cc1cccs1)N1CCN(C(=O)C2CC2)CC1 | -6.16 | 13 | 1.66 | 2.72 | 1.5 | -0.712 | 0.845 | 9.85 | 8.74 | 21.9 | 1.63
CC(C(=O)N1CCCN(c2ncccc2C#N)CC1)n1ccnc1 (stereo unspecified) | -2.42 | 21.1 | 0.0866 | -9.53 | 5.13 | -1.08 | 7.19 | 14 | 10.3 | 18.5 | -9.73
CC(C)CN1CCc2[nH]cnc2C12CCN(C(=O)c1cccnc1)CC2 | -8.51 | 0 | -4.57 | 3.2 | -3.99 | -1.56 | 14.3 | 12.4 | -3.83 | -6.17 | -6.87
CNCC(=O)N1CCCC(c2cccc(Nc3nc(C)cc(C)n3)n2)C1 (stereo unspecified) | -3.22 | 28.4 | 6.16 | -10.1 | 3.56 | -5.34 | 14.3 | 22 | 3.23 | 11.7 | -21.5

— ChEMBL document CHEMBL3988442, “University of Dundee, Small-Polar-MMV Screening Library” (2021)
